# BoNT-F LC inh: BoNT/F light chain protease inhibitors, primary screen, biochemical, flow cytometry, MLPCN library; Botulinum neurotoxin type F light chain protease (Clostridium botulinum); Multiplex microsphere protease cleavage assay; inhibition, % at 10 µM; 360,000 compounds, 0.22% hits; AID 588497, 2011; in the data active = inhibition above about 35%, passing the limit was not always enough; inconclusive = no clear call, values can overlap the other calls; note: plate controls were buffer without enzyme for full effect and enzyme alone for no effect
# BoNT-A LC inh2: BoNT/A light chain protease inhibitors, primary screen, biochemical, flow cytometry, MLPCN library; multiplex microsphere protease substrate cleavage; inhibition, % at 10 µM; 360,000 compounds, 0.17% hits; note: plate controls were buffer without enzyme for full effect and enzyme alone for no effect
# MazF activator: activators of E. coli MazEF toxin-antitoxin RNase, primary screen, biochemical, fluorescence, uHTS. Endoribonuclease toxin MazF (Escherichia coli (strain K12)), P0AE70. FAM/BHQ RNA-DNA oligo cleavage fluorescence, 5 h. activation, % at 20 µM. 350,000 compounds, 0.32% hits; in the data active = activation above about 50%
# Autofluor counter: flagged as autofluorescent in microsphere protease counterscreen; compound autofluorescence counterscreen, microsphere flow cytometry; hits give high values; fluorescence intensity (concentration not given with the values); 360,000 compounds, 3.1% hits; in the data active = fluorescence intensity above about 16000; inconclusive = no clear call, values can overlap the other calls
# Anthrax LF inh2: Bacillus anthracis LF protease inhibitors, primary screen, biochemical, multiplex microsphere, MLPCN library | multiplex microsphere protease cleavage assay | 360,000 compounds, 0.12% hits | AID 588501, 2011 | inhibition, % at 10 µM; note: plate controls were buffer without enzyme for full effect and enzyme alone for no effect
# Target sequence (P15917 whole entry, looked up): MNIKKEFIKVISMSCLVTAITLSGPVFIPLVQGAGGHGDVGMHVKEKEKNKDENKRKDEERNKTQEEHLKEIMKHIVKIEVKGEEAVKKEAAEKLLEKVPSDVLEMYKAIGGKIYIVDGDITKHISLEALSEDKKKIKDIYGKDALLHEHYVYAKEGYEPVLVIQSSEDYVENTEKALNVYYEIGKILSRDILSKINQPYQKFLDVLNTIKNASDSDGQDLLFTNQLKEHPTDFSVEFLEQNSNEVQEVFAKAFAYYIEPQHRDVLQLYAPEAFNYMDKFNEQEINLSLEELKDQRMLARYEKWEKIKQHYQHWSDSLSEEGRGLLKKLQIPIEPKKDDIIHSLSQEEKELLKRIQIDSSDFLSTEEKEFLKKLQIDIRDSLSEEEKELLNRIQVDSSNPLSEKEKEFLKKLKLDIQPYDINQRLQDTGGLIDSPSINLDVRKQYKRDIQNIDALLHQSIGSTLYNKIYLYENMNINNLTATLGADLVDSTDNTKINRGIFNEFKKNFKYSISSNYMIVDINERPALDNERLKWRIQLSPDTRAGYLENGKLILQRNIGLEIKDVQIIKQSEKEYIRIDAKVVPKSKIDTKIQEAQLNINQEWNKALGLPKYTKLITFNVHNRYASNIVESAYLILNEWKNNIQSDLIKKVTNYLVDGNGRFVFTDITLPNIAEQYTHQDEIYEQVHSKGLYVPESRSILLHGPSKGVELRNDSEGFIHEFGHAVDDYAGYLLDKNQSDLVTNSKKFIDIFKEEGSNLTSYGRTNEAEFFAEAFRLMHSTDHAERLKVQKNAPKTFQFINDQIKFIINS
# Starred values were filed as active, the others as inactive; ? = inconclusive; / = not tested or not shown; + = active, no number; ! = not active in a repeat. Only some compounds are listed: those with a hit (about 3.7% of all), similar ones and a draw of the others. Cut-off read from the data, not from the text of the source, unless noted: active = inhibition above about 30%; inconclusive = no clear call, values can overlap the other calls; inactive = below that.
SMILES,BoNT-F LC inh,BoNT-A LC inh2,MazF activator,Autofluor counter,Anthrax LF inh2
COc1ccc(-c2noc(CCC(=O)NCCc3ccccc3)n2)cc1,-9,-2,3,3869,-7
COc1ccc(OC)c(-c2csc(N(Cc3ccco3)C(=O)c3cccs3)n2)c1,1,-1,-14,5931,-7
CC(C)c1nnc(NC(=O)C2CCCCC2)s1,-18,-1,4,4719,-10
COc1cccc(N(C(=O)Cn2nnc(-c3ccc(C)cc3)n2)C(C(=O)NC(C)(C)C)c2c[nH]c3ccccc23)c1 (centres undefined),-9,-2,-3,23333*,-8
CCSc1ncc(Cl)c(C(=O)Nc2ccccc2C)n1,6,0,-6,4089,8
CCOc1c2ccccc2nn1CCO,-8,0,-12,2934,-9
CCOc1ccc(S(=O)(=O)N2CN3CCN(C3)C2)cc1,-14,-2,6,3743,8
N#Cc1ccccc1OCC(=O)OCC(=O)c1c[nH]c2ccccc12,-9,0,2,3709,2
C[C@H](NC(=O)C1CCN(C(=O)[C@@H]2CCCN2C(=O)OC(C)(C)C)CC1)C(=O)NCc1ccc(F)cc1,0,0,/,5563,-1
Cc1ccc(N(C)S(=O)(=O)c2ccc(C)cc2)cc1,-6,-4,7,24242*,0
CCOc1ccccc1NC(=O)Cn1nnc(C(=O)NCc2ccc3c(c2)OCO3)c1N,1,0,65*,5777,-4
O=C(OC1CCN(c2ncc(C(F)(F)F)cc2Cl)CC1)c1ccccc1,0,1,-6,22198*,-3
Cc1cc(C)n(-c2nc(Nc3ccccc3)nc(-n3nc(C)cc3C)n2)n1,-23,-2,9,7863,-8
O=C(c1cc(-c2ccc(Cl)c(Cl)c2)on1)N1CCN(c2ccccc2)CC1,-4,-5,-7,21958*,-4
CC(=O)Nc1ccc(S(=O)(=O)N(CC(=O)O)Cc2ccccc2)cc1,-6,1,-1,3178,3
COc1ccccc1-n1cnc2cc(NCc3ccccn3)ccc21,-1,2,5,22276*,-6
O=C(O)c1[nH]c2ccccc2c1CC(=O)N1CCOCC1,1,2,1,19170*,2
Cc1ccc(NC(=O)C2CCN(S(=O)(=O)c3ccc(F)cc3)CC2)cc1,-4,-1,14,23704*,-1
CCCN(Cc1cc2ccc(C)cc2[nH]c1=O)S(=O)(=O)c1ccccc1,1,0,3,2886,3
c1ccc(-n2c(-c3ccncc3)nnc2-c2ccco2)cc1,4,0,1,16681*,-2
CCOC(=O)COc1ccc(Oc2nc(C)cc(OC)n2)nn1,4,4,-1,21448*,0
C/C(=N\NS(=O)(=O)c1ccc(C)c([N+](=O)[O-])c1)c1cccs1,-2,0,0,2593,0
COc1ccccc1/C=C/CN1CCOCC1,-2,1,7,22191*,-4
COc1cccc(Nc2nc3ccccc3nc2NS(=O)(=O)c2cccs2)c1,-2,?,-9,22498*,-6
CCSc1nc(O)c(CC)c(=O)n1C(C)CC (centres undefined),3,0,-1,22314*,0
SMILES,BoNT-F LC inh,BoNT-A LC inh2,MazF activator,Autofluor counter,Anthrax LF inh2
COc1ccccc1C(=O)NCC(=O)OCC(=O)Nc1ccc2[nH]c(=O)[nH]c2c1,-7,0,-19,4935,-2
CCCc1nc2c(C)ccc(C)c2c(N)c1CC,1,?,4,22777*,-7
CCC(C)NC(=O)c1cc2c(=O)n(CC)c3ccccc3c2s1 (centres undefined),-20,-5,5,4714,19
Cc1ccc(OCC(=O)NN2C(=O)c3ccccc3C2=O)cc1,-10,0,13,6199,-4
Cc1ccc(C)n1Cc1ccc(C(=O)O)cc1,3,-4,-8,24761*,-2
Nc1nonc1-n1nnc(C(=O)N/N=C/c2cccc(Cl)c2Cl)c1CN1CCCC1,-15,-4,8,3966,-3
CCn1c(SCC(=O)Nc2ccccc2OC)nnc1-c1cnccn1,-2,-1,7,16989*,-4
O=C(CSc1nnc(-c2ccncc2)n1C1CCCCC1)Nc1cccc(O)c1,-2,0,3,16523*,-3
C=CCn1c(=O)c2ccccc2n2c(SCC(=O)/C(C#N)=C(\C)N)nnc12,-2,?,12,24633*!,0
COC(=O)c1ccc(C(=O)OC)c(NC(=O)CN2CCCCC2)c1,-3,0,2,2051,0
CC1(C)CN(c2ccccc2)C(=O)[C@H]1CC(=O)Nc1ccccc1,6,0,4,3755,-1
CCCCOCCCNc1ncnc2c1[nH]c1ccccc12,0,2,-4,23545*,2
CSc1ncnc2c1ncn2CCCNCc1ccc2c(c1)OCO2,-3,0,7,3805,-6
COc1cc(NC(=O)c2ccco2)c(OC)cc1NC(=O)CSc1nnc(-c2cccs2)n1C,-1,0,2,22652*,-2
Cc1cccc(C(=O)NNC(=O)c2c(-c3ccccc3Cl)noc2C)c1O,6,-3,0,3601,-2
Cc1ccc(S(=O)(=O)Nc2ccc(S(=O)(=O)Nc3nccs3)cc2)cc1C,-5,1,-1,3831,2
Cn1c(=O)oc2cc(S(=O)(=O)NCc3ccco3)ccc21,4,-1,6,4388,-1
COc1ccc(C2Cc3ccccc3C(=O)O2)cc1 (centres undefined),-3,0,1,10672,3
COc1ccc(-n2nnnc2SCC(=O)NC2CC2)cc1,-23,-10,-2,8008,-6
N#Cc1ccc2sn(-c3ccccc3)c(=O)c2c1,2,33*,-16,4005,-2
CCOC(=O)c1cc(-c2ccc(C#N)cc2)nc2c1c(C)nn2CCC#N,-6,0,8,2655,-1

# Compound activity from PubChem BioAssay.
